Data reported in PubChem BioAssay (Tox21).
Values without a mark were called inactive. Records with an inconclusive call do not appear. Entries that show only a call come without a potency. Calls of active or inactive are those of the source. Unless noted, the call rests on the fitted dose curve; in most records, active means well fitted curve in the direction sought with a large enough effect in the repeat runs; inconclusive means weak or mixed curves; inactive means no such curve, though single readings can be large; an effect the other way counts as inactive or inconclusive.

What was measured:
[1] = qHTS assay to test for compound auto fluorescence at 535 nm (green) in HEK293 cells (AID 720680)
[2] = qHTS assay to test for compound auto fluorescence at 460 nm (blue) in HEK293 cell free culture (AID 720681)
Summary of the method: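 Blue fluorescence (Ex 405/Em 460 nm, triamterene-equivalent) was read immediately after pin transfer of compound or DMSO into medium (DMEM, 10% FBS) without cells.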

[3] = qHTS assay to test for compound auto fluorescence at 535 nm (green) in HEK293 cell free culture (AID 720682)
Summary of the method: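 Each library compound, or DMSO control, is added by pintool to medium alone, comprising DMEM and 10% FBS. Emission at 535 nm following 485 nm excitation is quantified against fluorescein.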

[4] = qHTS assay to test for compound auto fluorescence at 590 nm (red) in HEK293 cell free culture (AID 720683)
Summary of the method: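 Red-channel autofluorescence of compounds in culture medium (DMEM, 10% FBS), no cells, measured at 540/590 nm. Rose Bengal sodium is the reference fluorophore for equivalence.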

[5] = qHTS assay to test for compound auto fluorescence at 590 nm (red) in HepG2 cell free culture (AID 720684)
Summary of the method: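 Plate contents were MEM with 10% FBS plus test compound or DMSO, no cells. Fluorescence was recorded with 540 nm excitation and 590 nm emission.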

[6] = qHTS assay to test for compound auto fluorescence at 460 nm (blue) in HepG2 cell free culture (AID 720685)
Summary of the method: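 Compound (23 nL) or DMSO pinned into cell-free MEM with 10% FBS; blue fluorescence read at 405/460 nm excitation/emission, expressed as auto-fluorescence equivalency to triamterene.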

[7] = qHTS assay to test for compound auto fluorescence at 535 nm (green) in HepG2 cell free culture (AID 720686)
[8] = qHTS assay to test for compound auto fluorescence at 460 nm (blue) in HepG2 cells (AID 720687)
Summary of the method: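 Blue-channel autofluorescence (Ex/Em 405/460 nm, triamterene-equivalent) was measured after 1 hr compound exposure at 37 C, 5% CO2. Cells were HepG2, plated overnight at 37 C in MEM plus 10% FBS.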

[9] = qHTS assay to identify small molecule antagonists of the glucocorticoid receptor (GR) signaling pathway - cell viability counter screen (AID 720693); further: nearly all actives have a fitted effect of over 55% in size
[10] = qHTS assay for identifying genotoxic compounds that show differential cytotoxicity against isogenic chicken DT40 cell lines with known DNA damage response pathways - wild type cell line (AID 743012); further: nearly all actives have a fitted effect of over 60% in size
Summary of the method: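 Quantitative HTS on parental DT40 cells: 40 h compound treatment at 37 C/5% CO2, with viability then determined by CellTiter-Glo luminescence. Values serve as the DNA repair-proficient reference for differential cytotoxicity.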

[11] = qHTS assay for identifying genotoxic compounds that show differential cytotoxicity against isogenic chicken DT40 cell lines with known DNA damage response pathways - Rad54/Ku70 mutant cell line (AID 743015); further: nearly all actives have a fitted effect of over 60% in size
[12] = qHTS assay to identify small molecule antagonists of the androgen receptor (AR) signaling pathway - cell viability counter screen (AID 743033; further: nearly all actives have a fitted effect of over 45% in size)
[13] = molecular target: Androgen receptor (Homo sapiens) (UniProt P10275); test: qHTS assay to identify small molecule agonists of the androgen receptor (AR) signaling pathway (AID 743036; active means well fitted activation curve with a large enough effect in the signal ratio in the repeat runs, with a control signal flat, not every such curve was filed as active; the % refers to the signal ratio)
Androgen receptor (Homo sapiens), sequence (P10275 whole entry, looked up): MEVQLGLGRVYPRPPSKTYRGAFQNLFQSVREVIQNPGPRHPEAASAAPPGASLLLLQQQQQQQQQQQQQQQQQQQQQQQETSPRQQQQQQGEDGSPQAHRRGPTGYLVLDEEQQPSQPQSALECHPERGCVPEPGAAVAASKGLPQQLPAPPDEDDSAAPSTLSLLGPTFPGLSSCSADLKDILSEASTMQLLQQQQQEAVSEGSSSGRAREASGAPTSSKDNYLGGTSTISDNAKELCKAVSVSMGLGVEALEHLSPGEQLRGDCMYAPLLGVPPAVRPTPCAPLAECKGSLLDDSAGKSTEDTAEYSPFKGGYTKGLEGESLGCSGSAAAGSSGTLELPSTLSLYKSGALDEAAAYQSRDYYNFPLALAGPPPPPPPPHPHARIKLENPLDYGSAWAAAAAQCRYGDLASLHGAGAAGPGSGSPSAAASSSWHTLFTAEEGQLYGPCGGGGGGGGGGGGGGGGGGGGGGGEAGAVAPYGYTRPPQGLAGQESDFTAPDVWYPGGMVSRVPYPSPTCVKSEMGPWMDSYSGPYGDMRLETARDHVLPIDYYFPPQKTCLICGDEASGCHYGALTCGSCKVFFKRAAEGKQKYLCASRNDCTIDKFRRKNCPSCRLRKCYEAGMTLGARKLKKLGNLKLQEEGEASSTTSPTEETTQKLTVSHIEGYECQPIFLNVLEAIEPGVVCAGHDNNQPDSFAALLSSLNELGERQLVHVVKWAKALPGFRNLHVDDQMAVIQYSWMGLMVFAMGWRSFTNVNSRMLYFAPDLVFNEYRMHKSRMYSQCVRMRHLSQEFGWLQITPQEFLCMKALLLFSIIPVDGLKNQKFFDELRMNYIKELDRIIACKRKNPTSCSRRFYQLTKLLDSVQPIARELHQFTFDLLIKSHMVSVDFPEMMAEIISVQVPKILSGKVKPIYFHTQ
Summary of the method: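 Following a 4 h settling period, AR-UAS-bla HEK293 cells were dosed with compounds for 16 h at 37C. A 2 h room-temperature incubation with LiveBLAzer B/G FRET substrate preceded the fluorescence measurement.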

[14] = molecular target: Androgen receptor (Homo sapiens) (UniProt P10275); test: qHTS assay to identify small molecule agonists of the androgen receptor (AR) signaling pathway using the MDA cell line (AID 743040; further: nearly all actives have a fitted effect of over 20% in size)
Summary of the method: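 After a 5 h incubation at 37C and 0% CO2, MDA-kb2 reporter cells were dosed with compounds in DMSO and kept 16 h under the same conditions. Luciferase activity was then read as luminescence with ONE-Glo.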

[15] = qHTS assay to identify small molecule antagonists of the androgen receptor (AR) signaling pathway using the MDA cell line - cell viability counter screen (AID 743041; further: nearly all actives have a fitted effect of over 45% in size)
Summary of the method: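 R1881-driven MDA-kb2 AR-luc cells, 3,000/well, were dosed with library compounds for 16 h; cell health came from CellTiter-Fluor fluorescence in the reporter wells.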

[16] = molecular target: Androgen receptor (Homo sapiens) (UniProt P10275); test: qHTS assay to identify small molecule antagonists of the androgen receptor (AR) signaling pathway using the MDA cell line (AID 743042; further: nearly all actives have a fitted effect of over 55% in size)
Summary of the method: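 Antagonist mode: compounds plus R1881 agonist added to MDA-kb2 AR-luc cells, incubated 16 h at 37C. Luciferase reporter luminescence quantified, with multiplexed CellTiter-Fluor readout for cell viability.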

[17] = molecular target: Glucocorticoid receptor (Homo sapiens) (UniProt P04150); test: qHTS assay to identify small molecule agonists of the glucocorticoid receptor (GR) signaling pathway (AID 720691; active means well fitted activation curve with a large enough effect in the signal ratio in the repeat runs, not every such curve was filed as active; the % refers to the signal ratio)
Glucocorticoid receptor (Homo sapiens), sequence (P04150 whole entry, looked up): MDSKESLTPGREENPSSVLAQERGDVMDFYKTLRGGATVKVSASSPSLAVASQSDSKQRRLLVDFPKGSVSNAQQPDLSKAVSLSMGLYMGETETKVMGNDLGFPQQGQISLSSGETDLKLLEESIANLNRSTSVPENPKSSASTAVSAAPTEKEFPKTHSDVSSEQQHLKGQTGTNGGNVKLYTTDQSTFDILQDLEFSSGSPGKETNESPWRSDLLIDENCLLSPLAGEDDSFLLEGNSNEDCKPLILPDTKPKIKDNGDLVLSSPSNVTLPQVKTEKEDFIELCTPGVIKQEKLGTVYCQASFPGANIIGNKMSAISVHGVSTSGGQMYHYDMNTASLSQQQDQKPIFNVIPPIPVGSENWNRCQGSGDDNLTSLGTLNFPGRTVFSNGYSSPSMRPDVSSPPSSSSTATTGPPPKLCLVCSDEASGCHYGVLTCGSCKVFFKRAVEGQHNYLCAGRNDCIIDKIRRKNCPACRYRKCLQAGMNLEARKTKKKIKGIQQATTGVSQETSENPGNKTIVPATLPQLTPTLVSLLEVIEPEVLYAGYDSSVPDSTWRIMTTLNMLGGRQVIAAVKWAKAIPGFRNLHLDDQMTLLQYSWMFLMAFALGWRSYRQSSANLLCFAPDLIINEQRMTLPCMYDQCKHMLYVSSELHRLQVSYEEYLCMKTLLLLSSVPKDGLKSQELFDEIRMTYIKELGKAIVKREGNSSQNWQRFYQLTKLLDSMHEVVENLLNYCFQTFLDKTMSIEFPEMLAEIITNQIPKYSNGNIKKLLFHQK
Summary of the method: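 Beta-lactamase reporter activity, read as fluorescence intensity, was measured in GR-bla HeLa cells exposed to compounds for 18 h at 37 C and then loaded with LiveBLAzer B/G FRET substrate for 2 h at room temperature.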

[18] = qHTS assay for identifying genotoxic compounds that show differential cytotoxicity against isogenic chicken DT40 cell lines with known DNA damage response pathways - Rev3 mutant cell line (AID 743014); further: nearly all actives have a fitted effect of over 55% in size; further: potency means the concentration at half of the fitted maximal effect
[19] = molecular target: Androgen receptor (Homo sapiens) (UniProt P10275); test: qHTS assay to identify small molecule antagonists of the androgen receptor (AR) signaling pathway (AID 743035; active means well fitted inhibition curve with a large enough effect in the signal ratio in the repeat runs, not every such curve was filed as active; the % refers to the signal ratio)
Summary of the method: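 Cell line: GeneBLAzer AR-UAS-bla GripTite (HEK293). Stimulus: R1881 added after compound. Exposure: 16 h, 37C, 5% CO2. Readout: LiveBLAzer B/G FRET fluorescence after 2 h at room temperature.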

[20] = molecular target: Glucocorticoid receptor (Homo sapiens) (UniProt P04150); test: qHTS assay to identify small molecule antagonists of the glucocorticoid receptor (GR) signaling pathway (AID 720692; active means well fitted inhibition curve with a large enough effect in the signal ratio in the repeat runs, not every such curve was filed as active; the % refers to the signal ratio)
Summary of the method: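 Fluorescence from cleaved LiveBLAzer B/G FRET substrate reports GRE-driven beta-lactamase in HeLa cells; compounds are tested against 5 nM dexamethasone (final) over 18 h at 37 C, substrate incubation 2 h at room temperature.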

SMILES	outcome [1]	Potency [2]	outcome [3]	outcome [4]	outcome [5]	outcome [6]	outcome [7]	outcome [8]	Potency [9]	Potency [10]	Potency [11]	Potency [12]	outcome [13]	outcome [14]	Potency [15]	Potency [16]	Potency [17]	Potency [18]	Potency [19]	Potency [20]
O=S(=O)(O)c1cc(Cl)c(Cl)cc1Cl	inactive	inactive	inactive	inactive	inactive	inactive	inactive	inactive	inactive	inactive	inactive	inactive	inactive	inactive	inactive	inactive				
NC(=O)c1ccccc1	inactive	inactive	inactive	inactive	inactive	inactive		inactive	inactive	inactive	inactive	inactive	inactive	inactive	inactive	inactive	inactive	inactive	inactive	
CCCC(=O)OCCC(C)C	inactive	inactive	inactive	inactive	inactive	inactive		inactive	inactive		inactive	inactive	inactive	inactive	inactive	inactive	inactive	inactive	inactive	inactive
CCCCOC(=O)CC#N	inactive	inactive	inactive	inactive	inactive	inactive	inactive	inactive	inactive	inactive	inactive	inactive			inactive					
N#CCCCC(C#N)CCC#N (stereo unspecified)	inactive	inactive	inactive	inactive	inactive	inactive	inactive	inactive	inactive	inactive	inactive	inactive			inactive			inactive		
Sc1nc(S)nc(S)n1	inactive	inactive	inactive	inactive	inactive	inactive	inactive	inactive	inactive		inactive	inactive			inactive			inactive		
C[C@H]1C[C@H]2[C@@H]3CCC4=CC(=O)C=C[C@]4(C)[C@@]3(F)[C@@H](O)C[C@]2(C)[C@@]1(O)C(=O)COP(=O)(O)O	inactive	inactive	inactive	inactive	inactive	inactive	inactive	inactive	inactive		inactive	inactive			inactive			inactive		
O=C(OCCCCCOC(=O)c1ccccc1)c1ccccc1	inactive	inactive	inactive	inactive	inactive	inactive	inactive	inactive	inactive			inactive						61.1 µM (active)		
C[C@]12CCC(=O)C=C1[C@@H]1C[C@@H]1[C@H]1[C@@H]3[C@@H]4C[C@@H]4[C@@]4(CCC(=O)O4)[C@@]3(C)CC[C@@H]12	inactive	inactive	inactive	inactive	inactive	inactive	inactive	inactive				inactive			inactive			11.9 µM (active)		
CC(C)(O)C(=O)O	inactive	inactive	inactive	inactive	inactive	inactive		inactive	inactive		inactive	inactive			inactive		inactive	inactive		inactive
C=C(C)C(=O)OCCCCCCCCCCOC(=O)C(=C)C	inactive	inactive	inactive	inactive	inactive	inactive	inactive	inactive	inactive			inactive			inactive			30.6 µM (active)		
O=c1c2ccccc2oc2ccccc12	inactive	inactive	inactive	inactive	inactive	inactive	inactive	inactive	inactive		inactive	inactive			inactive			61.1 µM (active)		
